Bioassay records deposited in PubChem by several laboratories.
EBV gp42 block – inhibitors of Epstein-Barr virus glycoprotein 42; Q1HVG2; AID 1085; Fluorescence polarization binding assay, mP read-out; inhibition, % (tested at 21.74 µM); hit rate 0.42% among 220,000; in the data active = inhibition above about 50%
Keap1 Nrf2 FP – disrupts human Keap1 binding to Nrf2 peptide; Q14145; AID 504523; inhibition, % at 9.4 µM; hit rate 0.15% among 340,000; Keap1 Kelch-Nrf2 peptide fluorescence polarization, 1536-well; in the data active = inhibition above about 12%;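 also: human Keap1 Kelch domain with fluorescein labeled Nrf2 9mer peptide probe; 0% = neutral control wells and 100% = peptide positive control; higher means more block of Keap1 binding to Nrf2 peptide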
Target sequence (Q14145 whole entry, looked up, the tested form may be a part): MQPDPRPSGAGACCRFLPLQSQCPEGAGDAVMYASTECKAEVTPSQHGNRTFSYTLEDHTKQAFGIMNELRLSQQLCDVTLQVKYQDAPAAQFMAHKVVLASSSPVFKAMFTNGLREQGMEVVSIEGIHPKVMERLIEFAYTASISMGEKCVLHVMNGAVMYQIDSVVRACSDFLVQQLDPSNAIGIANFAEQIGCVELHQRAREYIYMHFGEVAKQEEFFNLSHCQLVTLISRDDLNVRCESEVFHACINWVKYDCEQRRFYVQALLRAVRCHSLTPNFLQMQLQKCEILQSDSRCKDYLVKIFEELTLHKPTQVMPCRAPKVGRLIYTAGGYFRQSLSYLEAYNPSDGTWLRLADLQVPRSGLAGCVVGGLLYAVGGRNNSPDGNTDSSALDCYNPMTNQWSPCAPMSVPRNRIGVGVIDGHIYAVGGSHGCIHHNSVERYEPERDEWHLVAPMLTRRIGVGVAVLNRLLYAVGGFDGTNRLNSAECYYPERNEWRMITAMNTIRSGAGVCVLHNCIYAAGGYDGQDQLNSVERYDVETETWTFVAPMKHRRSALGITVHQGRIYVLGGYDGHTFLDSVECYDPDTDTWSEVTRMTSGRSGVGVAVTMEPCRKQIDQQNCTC
Cardiac RTF inh – cardiac RTF calcium desensitization | P19429+P45379 | IANBD-labeled cardiac RTF, Ca2+ fluorescence | inhibition, % at 7.15 µM | AID 493244 | hit rate 0.12% among 340,000;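 active = inhibition above the mean inhibition of all tested compounds plus 3 SD, cut at about 17% in these data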;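 also: assay run at fixed EC70 calcium of 1.6 mM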
C-LANA FP – inhibitors of KSHV LANA C-terminal domain DNA binding; MBP-C-LANA/FAM-LBS DNA binding, fluorescence polarization; inhibition, % at 9 µM; hit rate 0.078% among 340,000;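 active = highest replicate inhibition at or above 60% at 9 µM, even if other replicates fall short; inactive = all replicates below 60% inhibition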;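 also: 0% = neutral control wells and 100% = 4 µM acridine orange control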
RTF Ca sens act – cardiac RTF calcium sensitization; IANBD-labeled TnC RTF fluorescence at EC20 calcium; 0% EC20 calcium, 100% full calcium; activation, % at 7.2 µM; hit rate 0.24% among 340,000;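 active = activation above the mean over all tested compounds plus 3 SD, cut at about 30% in these data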;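 also: rise in fluorescence read as greater calcium sensitivity of cardiac thin filaments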
eLon inh – inhibitors of E. coli Lon protease | inhibition, % at 7.94 µM | purified E. coli Lon protease, fluorescence polarization | P0A9M0 | AID 602123 | hit rate 0.42% among 360,000; in the data active = inhibition above about 13%, passing the limit was not always enough;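 also: 0% = enzyme with probe and DMSO and 100% = no enzyme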
eLon confirm – confirmation of E. coli Lon protease inhibitors; shares compounds with eLon inh; purified E. coli Lon, fluorescence polarization; inhibition, % at 7.94 µM; hit rate 31% among 1,400; in the data active = inhibition above about 16%;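 also: 0% = enzyme with probe and DMSO and 100% = no enzyme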
* = called active by the depositor; i = inactive; · = no result shown; + = active, no number. Shown are actives, neighbours in structure and some others; about 0.98% of the full set was active somewhere.

SMILES | EBV gp42 block | Keap1 Nrf2 FP | Cardiac RTF inh | C-LANA FP | RTF Ca sens act | eLon inh | eLon confirm
CCCCN(C(=O)c1cccc(S(=O)(=O)N(CC)c2ccccc2)c1)c1c(N)n(CCCC)c(=O)[nH]c1=O | · | 0 | 1 | 0 | -2 | -6 | ·
C/C(=N\NC(=S)NCCc1ccccc1)c1cccs1 | 2 | -3 | -13 | 13 | 7 | 101* | 57*
CCOc1ccccc1C(=O)NCCC(=O)O | -6 | -3 | -1 | -2 | 3 | 17* | -3
O=C(Cc1c(Cl)cccc1Cl)Nc1ccc(S(=O)(=O)Nc2ncccn2)cc1 | · | 0 | 0 | 0 | 6 | 19* | -152
C=C(C)C(=O)Oc1ccc(N=Nc2ccc(C)cc2)ccc1=O | · | · | · | · | · | 45 | ·
COc1ccc2[nH]c(C)c(CCN(Cc3cccs3)C(=S)Nc3cccc(F)c3)c2c1 | 9 | 1 | -28 | 8 | 5 | 27* | 10
CCCc1nn(C)c(C(=O)Nc2cccc(Cl)c2)c1Cl | -7 | -4 | 4 | 1 | -1 | 30* | 2
OC(CN1CCCCC1)c1ccc(Br)cc1 (configuration not stated) | · | -5 | -5 | -1 | -6 | 10 | ·
O=[N+]([O-])c1nn(-c2ccc3c(c2)OCCO3)n(O)c1=NCc1ccc(F)cc1 | -2 | 4 | -11 | 0 | -10 | 3 | ·
CN1CCN(C(=O)CN(C)S(=O)(=O)c2ccc(F)cc2)CC1 | · | -7 | -19 | -2 | 0 | 2 | ·
CN(C)NC(=S)Nc1ccc(Cl)cc1 | -15 | -3 | 0 | 0 | 2 | 0 | ·
COc1cc(/C=C2\CCCc3c2nc2ccccc2c3C(=O)O)cc(OC)c1O | -6 | -1 | 3 | -1 | -3 | 3 | ·
O=C1COc2ccc(S(=O)(=O)Nc3ccc(F)cc3)cc2N1 | · | -2 | -12 | 0 | -2 | 2 | ·
O=C1c2ccccc2-c2n[nH]c3cccc1c23 | · | -4 | -6 | 5 | 6 | 23* | 33*
COc1cc(/C=C/C(=O)O)ccc1O | · | 0 | 0 | 1 | 0 | -7 | ·
CCN(CC)c1ccc(C=C2C(=O)OC(C)(C(C)(C)C)OC2=O)cc1 (configuration not stated) | · | -4 | -6 | 0 | 6 | -13 | ·
Cc1occc1C(=O)NC(C)C1CCCO1 (configuration not stated) | 5 | 2 | -11 | 0 | -4 | 15* | -3
NC(=S)Nc1cccc2cc3ccccc3cc12 | -5 | -2 | -10 | 1 | 8 | 42* | 113*
COC(=O)c1cccc(Cn2c(Cl)c(/C=N/NC(=O)c3ccco3)sc2=O)c1 | · | -1 | -6 | -6 | -6 | 0 | ·
O=C1CC(C(=O)N2CCN(c3ccccc3O)CC2)CN1Cc1ccccc1 (configuration not stated) | · | 1 | -2 | 0 | -2 | 2 | ·
CCOC(=O)N1CCN(C(=O)c2ccc3c(c2)NC(=O)/C(=C\c2cccc(C)c2)S3)CC1 | · | 1 | -3 | 1 | -10 | 0 | ·
Cc1ccc(CSc2nnc(SCC(=O)N/N=C/C=C/c3ccco3)s2)cc1 | -22 | -2 | 3 | 2 | 1 | -23 | ·
CN(Cc1ccccc1)C(=O)c1ccc2nc([C@H]3C[C@H](O)[C@@H](CO)O3)[nH]c2c1 | · | · | · | · | · | -1 | ·
Oc1ccc(/C=N/NC(=S)Nc2cccnc2)c(O)c1O | 15 | -4 | -4 | 12 | 3 | 24* | 27*
N#CC(C#N)=C1C=CC=CN1/C(=C\c1ccccc1)C(=O)c1cccs1 | -7 | 3 | -17 | 10 | 12 | 25* | 9
SMILES | EBV gp42 block | Keap1 Nrf2 FP | Cardiac RTF inh | C-LANA FP | RTF Ca sens act | eLon inh | eLon confirm
CN1CCN(C(=O)c2ccc3c(c2)N(Cc2ccc(Cl)cc2)C(=O)c2ccccc2S3=O)CC1 (configuration not stated) | -13 | -3 | -4 | -3 | 6 | -1 | ·
CC(=O)c1ccc2ccccc2c1OC(=O)c1ccncc1 | · | · | · | · | · | 2 | ·
CN(C)Cc1cc(O)c(CN(C)C)cc1O | -14 | 5 | -3 | 10 | 8 | 32* | -65
O=C1CCC/C(=N\NC(=O)c2ccc(COc3cccc4cccnc34)cc2)C1 | -2 | -2 | -5 | 1 | 0 | 37* | 3
COc1ccc2c3c(cccc13)C(=O)CC2 | · | 164* | i | 163* | 715* | + | +
CCC1c2ccc(C)n2CCN1C(=O)Nc1ccccc1C(=O)OC (configuration not stated) | -7 | 2 | -14 | 11 | 8 | 23* | 6
N#Cc1c(C(F)(F)F)cc(-c2ccc(F)cc2)nc1SCC(=O)O | -4 | -1 | -9 | 0 | -4 | -9 | ·
S=C(SSC(=S)N1CCOCC1)N1CCOCC1 | · | · | · | · | · | -1 | ·
COc1ccc(CNCC(O)(c2ccc(Cl)cc2)c2ccc(Cl)cc2)cc1 | -24 | -3 | 2 | 1 | 3 | 48* | -1
Cn1ccc2c(N3CCCC3)cc3c(c21)C1CCC3O1 (configuration not stated) | · | · | · | · | · | 30* | 2
CSC1=NC(=O)/C(=C/c2ccc(SC)cc2)S1 | -45 | -7 | -6 | 4 | 2 | 25* | -4
COC(=O)c1cc2ccccn2c2c(C(=O)OC)c(C(=O)OC)cc1-2 | -10 | -1 | -4 | 2 | 3 | 0 | ·
Cc1ccc(S(=O)(=O)N(C)CCCC(=O)N2CCCCC2)cc1 | · | -2 | -1 | 1 | -4 | -2 | ·
COc1ccc(NC(=O)CCCc2nc3ccccc3c(=O)[nH]2)cc1Cl | · | -4 | -7 | 2 | -4 | -3 | ·
CC(=O)Nc1cccc(NC(=O)CSc2nc(=O)n(CCN3CCOCC3)c3c2CCC3)c1 | · | -2 | -6 | -1 | -3 | 105* | -114
O=c1oc2c3c4c(cc2s1)CCCN4CCC3 | 35 | 2 | -17 | 6 | 8 | 46* | 45*
O=C(COc1ccc(F)cc1)Nc1nc(-c2ccccn2)cs1 | · | 2 | -6 | 0 | -1 | 19* | -10
NC(=O)c1ccc2c(=O)c(O)c(-c3cc(Cl)c(N)c(Cl)c3)[nH]c2c1 | · | -1 | -6 | 14 | 2 | 52* | 19*
COc1ccc(N2CCN(C(=O)COC(=O)c3ccc(C)o3)CC2)cc1 | · | -5 | -5 | 0 | 1 | 1 | ·
COc1cc(/C=C2/C(=O)N(c3ccc(C)c(C)c3)N=C2C)cc([N+](=O)[O-])c1O | · | -6 | -3 | 1 | -4 | 8 | ·
